A selection: hits, their analogues and other compounds. The true share with any hit is near 3.5%.
mHTT-CaM PPI inh – inhibitors of human mutant huntingtin-calmodulin interaction; inhibition, % at 15 µM; P42858; AlphaScreen His-mHTT/GST-CaM binding, luminescence; 190,000 tested, 3.6% active;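 note: 0% = both proteins with DMSO and 100% = one protein alone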
Target sequence (P42858 whole entry, looked up, stated change not applied): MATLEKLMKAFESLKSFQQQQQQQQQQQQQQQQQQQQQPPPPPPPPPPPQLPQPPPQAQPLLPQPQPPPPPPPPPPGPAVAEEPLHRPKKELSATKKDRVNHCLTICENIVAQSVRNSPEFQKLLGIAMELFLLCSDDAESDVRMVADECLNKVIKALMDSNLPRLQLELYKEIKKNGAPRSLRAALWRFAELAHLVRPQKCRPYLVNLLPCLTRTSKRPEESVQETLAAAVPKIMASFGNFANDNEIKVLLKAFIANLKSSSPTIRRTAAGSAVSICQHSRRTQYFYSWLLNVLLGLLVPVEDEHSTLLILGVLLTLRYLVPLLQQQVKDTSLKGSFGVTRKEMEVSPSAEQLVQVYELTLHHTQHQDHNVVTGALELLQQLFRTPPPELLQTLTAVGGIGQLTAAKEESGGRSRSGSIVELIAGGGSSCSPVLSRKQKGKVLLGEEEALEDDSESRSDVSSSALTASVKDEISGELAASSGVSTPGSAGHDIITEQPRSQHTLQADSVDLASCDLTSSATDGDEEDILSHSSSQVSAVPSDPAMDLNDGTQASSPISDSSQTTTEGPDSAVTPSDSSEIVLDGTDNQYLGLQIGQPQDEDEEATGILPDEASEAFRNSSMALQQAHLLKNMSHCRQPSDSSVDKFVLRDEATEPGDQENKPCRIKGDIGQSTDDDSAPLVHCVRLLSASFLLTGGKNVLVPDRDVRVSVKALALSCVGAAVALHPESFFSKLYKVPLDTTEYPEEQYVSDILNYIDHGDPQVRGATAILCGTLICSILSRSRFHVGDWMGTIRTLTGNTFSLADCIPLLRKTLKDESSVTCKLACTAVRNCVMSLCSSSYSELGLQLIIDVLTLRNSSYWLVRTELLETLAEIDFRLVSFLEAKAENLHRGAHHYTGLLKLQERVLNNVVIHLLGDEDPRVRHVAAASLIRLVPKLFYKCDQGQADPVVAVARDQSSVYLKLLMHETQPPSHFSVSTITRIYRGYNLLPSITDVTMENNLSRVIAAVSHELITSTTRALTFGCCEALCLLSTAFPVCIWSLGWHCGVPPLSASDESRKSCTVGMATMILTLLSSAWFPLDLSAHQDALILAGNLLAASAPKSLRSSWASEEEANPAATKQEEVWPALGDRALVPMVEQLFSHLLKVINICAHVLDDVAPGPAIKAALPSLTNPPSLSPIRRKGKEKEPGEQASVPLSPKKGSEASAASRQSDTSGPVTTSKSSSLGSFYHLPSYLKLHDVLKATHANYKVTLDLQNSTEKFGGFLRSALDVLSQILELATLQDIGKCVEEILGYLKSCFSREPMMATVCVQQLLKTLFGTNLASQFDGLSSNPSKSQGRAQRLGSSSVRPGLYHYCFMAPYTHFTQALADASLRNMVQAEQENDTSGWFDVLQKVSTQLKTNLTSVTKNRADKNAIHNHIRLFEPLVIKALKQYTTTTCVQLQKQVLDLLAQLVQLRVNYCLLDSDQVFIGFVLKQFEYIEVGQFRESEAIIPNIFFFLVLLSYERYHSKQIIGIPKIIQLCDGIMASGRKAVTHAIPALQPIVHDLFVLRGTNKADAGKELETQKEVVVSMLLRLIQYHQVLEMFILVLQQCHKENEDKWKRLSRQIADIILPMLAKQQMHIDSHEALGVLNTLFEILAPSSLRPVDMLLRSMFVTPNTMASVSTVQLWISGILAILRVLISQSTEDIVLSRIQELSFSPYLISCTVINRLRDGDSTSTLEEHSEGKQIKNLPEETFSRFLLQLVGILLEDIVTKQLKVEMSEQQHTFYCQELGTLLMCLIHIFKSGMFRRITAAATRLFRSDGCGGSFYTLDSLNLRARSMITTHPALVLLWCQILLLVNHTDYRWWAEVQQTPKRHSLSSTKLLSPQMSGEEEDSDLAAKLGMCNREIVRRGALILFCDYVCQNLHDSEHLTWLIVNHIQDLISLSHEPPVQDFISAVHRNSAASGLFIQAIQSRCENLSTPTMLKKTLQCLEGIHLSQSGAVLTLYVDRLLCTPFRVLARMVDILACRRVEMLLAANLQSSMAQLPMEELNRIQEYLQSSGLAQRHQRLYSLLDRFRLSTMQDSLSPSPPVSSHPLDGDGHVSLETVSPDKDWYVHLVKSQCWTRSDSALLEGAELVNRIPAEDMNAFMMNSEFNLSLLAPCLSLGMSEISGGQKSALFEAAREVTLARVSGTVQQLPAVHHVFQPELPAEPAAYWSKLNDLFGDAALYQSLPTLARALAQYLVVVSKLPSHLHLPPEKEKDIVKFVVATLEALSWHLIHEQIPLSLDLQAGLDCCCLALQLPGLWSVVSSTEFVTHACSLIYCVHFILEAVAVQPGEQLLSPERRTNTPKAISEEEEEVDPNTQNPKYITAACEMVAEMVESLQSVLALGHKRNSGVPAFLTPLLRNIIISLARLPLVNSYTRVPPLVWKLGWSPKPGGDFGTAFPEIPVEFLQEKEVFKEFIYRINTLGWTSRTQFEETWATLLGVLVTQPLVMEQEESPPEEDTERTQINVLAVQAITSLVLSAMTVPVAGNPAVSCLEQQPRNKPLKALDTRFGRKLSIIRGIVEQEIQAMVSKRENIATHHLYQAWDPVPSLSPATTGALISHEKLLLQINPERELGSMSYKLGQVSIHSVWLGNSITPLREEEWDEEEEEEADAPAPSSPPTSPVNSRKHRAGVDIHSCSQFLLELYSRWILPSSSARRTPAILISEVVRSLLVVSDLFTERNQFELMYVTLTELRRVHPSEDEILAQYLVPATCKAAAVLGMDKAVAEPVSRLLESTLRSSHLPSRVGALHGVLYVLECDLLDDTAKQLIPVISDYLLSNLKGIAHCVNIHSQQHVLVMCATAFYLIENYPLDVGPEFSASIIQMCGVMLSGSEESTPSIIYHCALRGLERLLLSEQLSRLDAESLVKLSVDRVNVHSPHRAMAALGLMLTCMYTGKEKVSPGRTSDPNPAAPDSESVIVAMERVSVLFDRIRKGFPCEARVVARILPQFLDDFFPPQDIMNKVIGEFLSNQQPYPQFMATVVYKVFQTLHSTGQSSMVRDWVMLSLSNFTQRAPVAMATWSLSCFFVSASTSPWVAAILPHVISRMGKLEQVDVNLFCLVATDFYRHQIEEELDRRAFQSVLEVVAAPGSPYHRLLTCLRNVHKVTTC
Pf apPOL inh – Pf-apPOL DNA polymerase inhibition; Recombinant Pf-apPOL, molecular beacon fluorescence, 1.5 h; inhibition, % at 10 µM; 210,000 tested, 0.25% active
Active calls of the source: *; x = not tested or not shown; ! = not active in a repeat. Cut-off read from the data, not from the text of the source: active = inhibition above about 50%; inactive = the rest.

SMILES	mHTT-CaM PPI inh	Pf apPOL inh
CC(=O)n1c2c(c3ccccc31)OC(N)=C(C#N)C2c1ccc(F)cc1 (stereo unspecified)	5	-6
O=C(Nc1c(S(=O)(=O)c2ccccc2)csc1Br)c1ccccc1Cl	x	-13
Cc1ccc(NC(=O)c2cc(Cl)c(Cl)cc2C(=O)O)cc1C	1	-3
Nc1c2c3c(c(Cl)ccc3[nH]c1=O)C(=O)c1ccccc1-2	13	0
O=C(NC1CC1)C1CCc2nc(N3CCN(C(=O)C4CCC4)CC3)sc2C1 (stereo unspecified)	3	-1
CC(C)C1C(=O)N(Cc2cn(CCC3OCCCO3)nn2)CCS(=O)(=O)N1Cc1ccc(-c2ccncc2)cc1 (stereo unspecified)	17	-7
Cc1ccccc1OCC(=O)N1N=C(c2ccc(Cl)cc2)CC1(O)C(F)(F)F (stereo unspecified)	96*	4
CCN(C(=O)Cn1cnc2c(-c3ccc(C)cc3)csc2c1=O)c1ccccc1	-12	-4
COc1ccc(C2Nc3ccccc3C(=O)N2c2ccccc2)cc1COc1ccccn1 (stereo unspecified)	1	2
CC(=O)N1c2ccccc2NC2=C(C(=O)CC(c3ccc(F)cc3)C2)C1c1cccnc1 (stereo unspecified)	6	1
CN(C)CCCN(C(=O)C1=COCCO1)c1nc2ccc(Br)cc2s1	23	-16
N=C1S/C(=C\c2ccc(-c3ccccc3F)o2)C(=O)N1c1nccs1	27	1
Cc1cccc(N2CCN(C(=O)c3ccc(N4CCNC(c5ccccc5)C4)nc3)CC2)c1 (stereo unspecified)	65*	-4
COc1ccccc1-c1cc(C(F)(F)F)nc(NCc2cccnc2)n1	-3	-4
COc1ccc(NC(=O)N2CCC3(CC2)Nc2cc(F)ccc2-n2cccc23)c(OC)c1	61*	-1
O=C(O)Cc1c[nH]c2ccccc12	10	-1
CCCN1C(=O)/C(=C\c2nc3ccccc3c(=O)n2CC)c2ccccc21	12	-2
Cc1ccc(F)cc1S(=O)(=O)N1CCC2(C1)C(=O)Nc1ccccc12 (stereo unspecified)	8	1
Cc1[nH]c(=O)[nH]c(=O)c1NS(=O)(=O)c1cccs1	-7	x
Cc1ccc(-n2c(C)ccc2C)c([N+](=O)[O-])c1	67*	-2
Cc1cc(O)c(C(C)C)cc1N=C1CSC(=O)N1	53*	-6
CCN1c2cc(Cl)ccc2C(=O)NC12CCN(C(=O)Nc1ccc(OC)cc1)CC2	23	-8
COc1cccc(-n2ccnc2N2CCN(C(=O)c3ccc(F)c(F)c3)CC2)c1	54*	18
CC(C)(C)C(=O)N1CCCC1c1nc2cc(-c3ccccc3)ccc2o1 (stereo unspecified)	15	1
CCC(Sc1nc2n[nH]c(C)c2c(=N)n1-c1ccc(Cl)c(C)c1)C(=O)NCCOC (stereo unspecified)	52*	-5
SMILES	mHTT-CaM PPI inh	Pf apPOL inh
O=C(NCc1cccc(Cl)c1)c1ccc(Cn2nnc3ccsc3c2=O)cc1	6	-2
COc1cc(CN2CCN(c3cccc(C)c3C)CC2)cc(Br)c1O	55*	2
Brc1ccc(CNc2cc3c(cc2Br)OCCO3)cc1	79*	-13
COCCNC(=O)C1CCN(Cc2cc3ccccc3n2Cc2ccccc2Cl)CC1	83*	0
O=C1[C@H](Cc2ccccc2)NCCCC[C@@H](c2ccco2)N1Cc1ccccc1	27	-3
Clc1cc(Cl)cc(Br)c1	x	-5
COc1cccc(C2CC(=O)C3=C(C2)Nc2ccccc2NC3c2ccc(C(F)(F)F)cc2)c1 (stereo unspecified)	53*	-13
COc1ccccc1Nc1nc(-c2c(C)nc3cc(C)ccn23)cs1	76*	-1
CC(C)N1C(=O)C(C)(C(=O)NCc2ccc(Br)cc2)Oc2cccnc21 (stereo unspecified)	95*	-7
CCN1CCN(c2cc(Oc3ccccc3C)ncn2)CC1	-2	-5
O=C(O)Cc1c[nH]c2ccc(O)cc12	85*	95*!
COc1ccc(C2CC(c3cccc(Br)c3)Nc3ncnn32)c(OC)c1 (stereo unspecified)	41	-9
COc1cc(/C=C/c2ccc3cccc(O)c3n2)cc([N+](=O)[O-])c1O	93*	-5
COc1cccc(C(=O)NCCSc2c(C)[nH]c3ccccc23)c1	12	-2
CCCC(CCC)C(=O)Oc1cc(C)[nH]c(=O)c1[N+](=O)[O-]	87*	-10
COc1ccc(CSc2nc3c(c(=O)n(C)c(=O)n3C)n2C)cc1[N+](=O)[O-]	-1	-37
CC(C)C[C@@H]1COc2cccc(F)c2S(=O)(=O)N1C	-12	-4
CC(NC(=O)CN(C)S(=O)(=O)c1ccc(Br)s1)c1ccccc1 (stereo unspecified)	1	0
CC(=O)Nc1ccc(S(=O)(=O)NCCCNc2ccc([N+](=O)[O-])cc2Cl)cc1	11	-6
C[C@H](c1ccccc1)N1C[C@H](COCc2ccccc2)Oc2cc(N3CCC[C@H]3CO)ccc2S1(=O)=O	-2	-7
CCN1CCn2cc(C(=O)NCc3ccc(F)cc3)nc2C1	42	-5
COc1ccccc1N1CCN(Cc2cc([N+](=O)[O-])c(O)c3ncccc23)CC1	100*	2
CN(C)c1ccc(Nc2cc(N3CCOCC3)c3noc4c3c2C(=O)c2ccccc2-4)cc1	13	-3
CCN1c2cc(C(=O)NCc3ccccc3C)ccc2C(=O)N2CCCCC21 (stereo unspecified)	-14	0
O=C1C2C3C=CC(CC3)C2C(=O)N1c1ccc(I)cc1 (stereo unspecified)	-1	2
SMILES	mHTT-CaM PPI inh	Pf apPOL inh
FC(F)(F)c1cc(NNc2cc(C(F)(F)F)cc(C(F)(F)F)c2)cc(C(F)(F)F)c1	x	0
O=C(Cn1cnc([N+](=O)[O-])n1)Nc1cc(Oc2cccc(C(F)(F)F)c2)cc([N+](=O)[O-])c1	51*	-2
COc1cc(C2CC(=O)Nc3n[nH]c(C)c32)ccc1OCc1ccc(Cl)cc1 (stereo unspecified)	2	-2
CC(=O)N1CC(C)=C(C#N)C1O (stereo unspecified)	x	-63
CC(C)CC(NC(=O)c1ccco1)C(=O)O (stereo unspecified)	-2	61*
COc1cc(C=O)ccc1Oc1nc(C)nc2sc3c(c12)CCCC3	-7	-2
CNC(=O)c1cc2c(=O)n3cc(C)ccc3nc2n(Cc2ccco2)c1=N	0	15
N#Cc1ccc(NC(=O)c2cc3n(n2)C(C(F)(F)F)CC(c2ccc(Cl)cc2)N3)cc1 (stereo unspecified)	10	-1
O=[N+]([O-])c1cccc(S(=O)(=O)Nc2cccc(I)c2)c1	5	-4
CCCC(=O)Nc1nnc(C2CC(=O)N(c3ccc(Cl)cc3)C2)o1 (stereo unspecified)	10	-4
CC(C)(C)c1ccc(S(=O)(=O)N=C2C=CC(=O)c3ccccc32)cc1	94*	8
NCCNc1ccc([N+](=O)[O-])cc1C(=O)Nc1cccc(Cl)c1	28	12

Assay outcomes from PubChem.
